Activity calls are given as the source filed them. How the source made its calls: active means hit-call score of the fitted dose curve at least 0.9, where 1 is the maximum; inactive means score below 0.9.
Legend:
[1] = read-out: Tissue Factor, F3 (gene 2152); assay: BSK_CASM3C_TissueFactor: BioMAP Diversity Plus: CASM3C Assay for Tissue Factor Biomarker Activity (AID 2283052); conditions: primary human coronary artery smooth muscle cells; actives raise or lower the signal;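 further: cell surface tissue factor protein level read by ELISA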
[2] = read-out: Interferon-gamma inducible Protein 10 (IP10), CXCL10 (gene 3627); assay: BSK_hDFCGF_IP10: BioMAP Diversity Plus: hDFCGF Assay for Interferon-gamma inducible Protein 10 (IP10) Biomarker Activity (AID 2283053); conditions: primary human foreskin fibroblasts; actives raise or lower the signal
Method in brief: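 Primary foreskin fibroblasts, human; 24 h compound exposure; IP-10 by ELISA; bidirectional fit vs DMSO.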

[3] = read-out: Urokinase-type plasminogen activator receptor (uPAR), PLAUR (gene 5329); assay: BSK_CASM3C_uPAR: BioMAP Diversity Plus: CASM3C Assay for Urokinase-type plasminogen activator receptor (uPAR) Biomarker Activity (AID 2283054); conditions: primary human coronary artery smooth muscle cells; actives raise or lower the signal;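 further: cell-surface uPAR protein level quantified by ELISA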
[4] = read-out: Vascular cell adhesion molecule 1 (VCAM1), VCAM1 (gene 7412); assay: BSK_CASM3C_VCAM1: BioMAP Diversity Plus: CASM3C Assay for Vascular cell adhesion molecule 1 (VCAM1) Biomarker Activity (AID 2283055); conditions: primary human coronary artery smooth muscle cells; actives raise or lower the signal;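 further: VCAM-1 protein level quantified by ELISA on the cells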
[5] = read-out: Collagen III, COL3A1 (gene 1281); assay: BSK_hDFCGF_CollagenIII: BioMAP Diversity Plus: hDFCGF Assay for Collagen III Biomarker Activity (AID 2283056); conditions: primary human foreskin fibroblasts; actives raise or lower the signal
Method in brief: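 Human foreskin fibroblast primary cultures sampled 24 h after dosing; Collagen III quantified by ELISA. Signal fitted bidirectionally against DMSO baseline.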

[6] = read-out: Epidermal growth factor receptor (EGFR), EGFR (gene 1956); assay: BSK_hDFCGF_EGFR: BioMAP Diversity Plus: hDFCGF Assay for Epidermal growth factor receptor (EGFR) Biomarker Activity (AID 2283057); conditions: primary human foreskin fibroblasts; actives raise or lower the signal
Method in brief: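 hDFCGF system, primary human foreskin fibroblasts; compound 24 h; EGFR measured by ELISA; DMSO = negative control/baseline; bidirectional fitting.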

[7] = read-out: Interleukin-8 (IL8), CXCL8 (gene 3576); assay: BSK_hDFCGF_IL8: BioMAP Diversity Plus: hDFCGF Assay for Interleukin-8 (IL8) Biomarker Activity (AID 2283058); conditions: primary human foreskin fibroblasts; actives raise or lower the signal
Method in brief: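 Primary human foreskin fibroblasts (hDFCGF system) dosed with chemical; IL-8 measured by ELISA 24 hours later. Bidirectional curve fitting relative to DMSO baseline; cytotoxicity tracked in parallel cultures by SRB total protein staining.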

[8] = BSK_hDFCGF_Proliferation: Cell Proliferation Assessment in the BioMAP Diversity Plus: hDFCGF Assay (AID 2283059); conditions: primary human foreskin fibroblasts;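 further: curves fitted for both rise and fall of signal versus DMSO baseline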
Method in brief: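 Sub-confluent human foreskin fibroblast cultures receive test chemical […]. Relative cell number is quantified by sulforhodamine B staining (0.1%, after 10% TCA fixation) at 560 nm, with bidirectional fitting referenced to DMSO.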

[9] = read-out: Macrophage colony-stimulating factor (MCSF), CSF1 (gene 1435); assay: BSK_hDFCGF_MCSF: BioMAP Diversity Plus: hDFCGF Assay for Macrophage colony-stimulating factor (MCSF) Biomarker Activity (AID 2283060); conditions: primary human foreskin fibroblasts; actives raise or lower the signal
Method in brief: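 Human foreskin fibroblast primary cultures; M-CSF measured by ELISA 24 hours after chemical dosing. Bidirectional fitting relative to DMSO, with overt cytotoxicity tracked by parallel SRB total-protein staining (0.1% SRB, 10% TCA fixation, 560 nm).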

[10] = BSK_hDFCGF_SRB: Viability Assessment in the BioMAP Diversity Plus: hDFCGF Assay (AID 2283061); conditions: primary human foreskin fibroblasts;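 further: cells exposed to compound for 24 h before the read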
Method in brief: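 Human foreskin fibroblasts in 96-well plates were treated 24 h. Total protein was measured by 0.1% SRB staining after 10% TCA fixation, read at 560 nm. Data were fitted bidirectionally against DMSO.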

[11] = read-out: TIMP metallopeptidase inhibitor 1 (TIMP1), TIMP1 (gene 7076); assay: BSK_hDFCGF_TIMP1: BioMAP Diversity Plus: hDFCGF Assay for TIMP metallopeptidase inhibitor 1 (TIMP1) Biomarker Activity (AID 2283062); conditions: primary human foreskin fibroblasts; actives raise or lower the signal
Method in brief: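 Human foreskin fibroblast primary cultures dosed for 24 h; secreted/surface TIMP-1 quantified by ELISA. Bidirectional curve fitting against DMSO baseline; cytotoxicity tracked in parallel cultures by SRB total-protein staining.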

[12] = read-out: Monokine induced gamma interferon (MIG), CXCL9 (gene 4283); assay: BSK_hDFCGF_MIG: BioMAP Diversity Plus: hDFCGF Assay for Monokine induced gamma interferon (MIG) Biomarker Activity (AID 2283063); conditions: primary human foreskin fibroblasts; actives raise or lower the signal
Method in brief: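 MIG/CXCL9 measured by ELISA 24 h after dosing primary human skin fibroblasts. Activity fitted in both directions against DMSO controls. Cytotoxicity was checked in parallel cultures by SRB staining read at 560 nm.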

[13] = read-out: Matrix Metallopeptidase 1 (MMP1), MMP1 (gene 4312); assay: BSK_hDFCGF_MMP1: BioMAP Diversity Plus: hDFCGF Assay for Matrix Metallopeptidase 1 (MMP1) Biomarker Activity (AID 2283064); conditions: primary human foreskin fibroblasts; actives raise or lower the signal
Method in brief: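 hDFCGF primary fibroblasts (human foreskin); chemical added; 24 h; MMP1 by ELISA; bidirectional fit vs DMSO.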

[14] = read-out: Vascular cell adhesion molecule 1 (VCAM1), VCAM1 (gene 7412); assay: BSK_hDFCGF_VCAM1: BioMAP Diversity Plus: hDFCGF Assay for Vascular cell adhesion molecule 1 (VCAM1) Biomarker Activity (AID 2283065); conditions: primary human foreskin fibroblasts; actives raise or lower the signal;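 on AC50: VCAM-1 protein level quantified by ELISA after 24 h chemical exposure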
Method in brief: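 Human foreskin fibroblast primary cells dosed with chemical, VCAM-1 measured by ELISA at 24 h. Bidirectional curve fitting relative to DMSO as negative control/baseline.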

[15] = read-out: Plasminogen activator inhibitor-1 (PAI1), SERPINE1 (gene 5054); assay: BSK_hDFCGF_PAI1: BioMAP Diversity Plus: hDFCGF Assay for Plasminogen activator inhibitor-1 (PAI1) Biomarker Activity (AID 2283066); conditions: primary human foreskin fibroblasts; actives raise or lower the signal
Method in brief: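 Primary dermal fibroblasts (human foreskin), hDFCGF system; compound 24 h; PAI-1 by ELISA; bidirectional fit vs DMSO control.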

[16] = read-out: Intercellular Adhesion Molecule 1 (ICAM1), ICAM1 (gene 3383); assay: BSK_KF3CT_ICAM1: BioMAP Diversity Plus: KF3CT Assay for Intercellular Adhesion Molecule 1 (ICAM1) Biomarker Activity (AID 2283067); conditions: primary human keratinocytes with fibroblasts; actives raise or lower the signal
Method in brief: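 Human keratinocyte–foreskin fibroblast co-culture was treated for 24 h. Cell-surface ICAM-1 was quantified by ELISA, fitted bidirectionally relative to DMSO. Cytotoxicity was checked in parallel cultures by SRB total-protein staining.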

[17] = read-out: Interferon-gamma inducible Protein 10 (IP10), CXCL10 (gene 3627); assay: BSK_KF3CT_IP10: BioMAP Diversity Plus: KF3CT Assay for Interferon-gamma inducible Protein 10 (IP10) Biomarker Activity (AID 2283068); conditions: primary human keratinocytes with fibroblasts; actives raise or lower the signal
Method in brief: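 ELISA read-out of IP-10 after 24 h chemical dosing of human skin primary co-culture (keratinocytes, foreskin fibroblasts). Gain or loss of signal relative to DMSO, bidirectional curve fit.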

[18] = BSK_KF3CT_SRB: Viability Assessment in the BioMAP Diversity Plus: KF3CT Assay (AID 2283069); conditions: primary human keratinocytes with fibroblasts;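 further: total protein by sulforhodamine B staining as a cytotoxicity measure; read 24 h after compound addition; fitted for both signal gain and loss against DMSO baseline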
Method in brief: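 Keratinocytes co-cultured with foreskin fibroblasts (human primary); chemical added, 24 h; fix 10% TCA, stain 0.1% SRB, A560. Bidirectional fit vs DMSO.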

[19] = read-out: Interleukin-1 alpha (IL1a), IL1A (gene 3552); assay: BSK_KF3CT_IL1a: BioMAP Diversity Plus: KF3CT Assay for Interleukin-1 alpha (IL1a) Biomarker Activity (AID 2283070); conditions: primary human keratinocytes with fibroblasts; actives raise or lower the signal
Method in brief: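 Chemicals were dosed onto co-cultured human keratinocytes and foreskin fibroblasts, IL-1a was quantified by ELISA at 24 h, and activity was fitted in both directions relative to DMSO controls.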

[20] = read-out: TIMP metallopeptidase inhibitor 2 (TIMP2), TIMP2 (gene 7077); assay: BSK_KF3CT_TIMP2: BioMAP Diversity Plus: KF3CT Assay for TIMP metallopeptidase inhibitor 2 (TIMP2) Biomarker Activity (AID 2283071); conditions: primary human keratinocytes with fibroblasts; actives raise or lower the signal
Method in brief: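 Cells: human keratinocytes co-cultured with foreskin fibroblasts. Treat with chemical, 24 h. Measure TIMP-2 by ELISA; fit curves bidirectionally vs DMSO baseline.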

## CCC(=C(c1ccc(O)cc1)c1ccc(OCCN(C)C)cc1)c1ccccc1
[1]
  AC50: 15.8 µM (active)
[2]
  AC50: 10.5 µM (active)
[3]
  AC50: 20.3 µM (active)
[4]
  AC50: 22.3 µM (active)
[5]
  AC50: 7.58 µM (active)
[6]
  outcome: inactive
[7]
  AC50: 12.8 µM (active)
[8]
  AC50: 4.77 µM (active)
[9]
  AC50: 10.2 µM (active)
[10]
  AC50: 10.7 µM (active)
[11]
  AC50: 12.1 µM (active)
[12]
  AC50: 13.7 µM (active)
[13]
  AC50: 10.7 µM (active)
[14]
  AC50: 10.7 µM (active)
[15]
  AC50: 7.53 µM (active)
[16]
  AC50: 12.3 µM (active)
[17]
  AC50: 10.4 µM (active)
[18]
  AC50: 8.81 µM (active)
[19]
  AC50: 9.91 µM (active)
[20]
  AC50: 10.5 µM (active)

## O=C(OCCOCCOC(=O)c1ccccc1)c1ccccc1
[1]
  outcome: inactive
[2]
  outcome: inactive
[3]
  outcome: inactive
[4]
  outcome: inactive
[5]
  outcome: inactive
[6]
  outcome: inactive
[7]
  outcome: inactive
[8]
  outcome: inactive
[9]
  outcome: inactive
[10]
  outcome: inactive
[11]
  outcome: inactive
[12]
  outcome: inactive
[13]
  outcome: inactive
[14]
  outcome: inactive
[15]
  outcome: inactive
[16]
  outcome: inactive
[17]
  outcome: inactive
[18]
  outcome: inactive
[19]
  outcome: inactive
[20]
  outcome: inactive

## CCC(C)(C)C1CCC(O)CC1 (stereo not given)
[1]
  outcome: inactive
[2]
  outcome: inactive
[3]
  outcome: inactive
[4]
  outcome: inactive
[5]
  outcome: inactive
[6]
  outcome: inactive
[7]
  outcome: inactive
[8]
  outcome: inactive
[9]
  outcome: inactive
[10]
  outcome: inactive
[11]
  outcome: inactive
[12]
  outcome: inactive
[13]
  outcome: inactive
[14]
  outcome: inactive
[15]
  outcome: inactive
[16]
  outcome: inactive
[17]
  AC50: 32.8 µM (active)
[18]
  outcome: inactive
[19]
  outcome: inactive
[20]
  outcome: inactive

## CC(C)CCCCCCOC(=O)CCCCC(=O)OCCCCCCC(C)C
[1]
  outcome: inactive
[2]
  outcome: inactive
[3]
  outcome: inactive
[4]
  outcome: inactive
[5]
  outcome: inactive
[6]
  outcome: inactive
[7]
  outcome: inactive
[8]
  outcome: inactive
[9]
  outcome: inactive
[10]
  outcome: inactive
[11]
  outcome: inactive
[12]
  outcome: inactive
[13]
  outcome: inactive
[14]
  outcome: inactive
[15]
  outcome: inactive
[16]
  outcome: inactive
[17]
  outcome: inactive
[18]
  outcome: inactive
[19]
  outcome: inactive
[20]
  outcome: inactive

## CCOC(=O)CC(O)(CC(=O)OCC)C(=O)OCC
[1]
  outcome: inactive
[2]
  outcome: inactive
[3]
  outcome: inactive
[4]
  outcome: inactive
[5]
  outcome: inactive
[6]
  outcome: inactive
[7]
  outcome: inactive
[8]
  outcome: inactive
[9]
  outcome: inactive
[10]
  outcome: inactive
[11]
  outcome: inactive
[12]
  outcome: inactive
[13]
  outcome: inactive
[14]
  outcome: inactive
[15]
  outcome: inactive
[16]
  outcome: inactive
[17]
  outcome: inactive
[18]
  outcome: inactive
[19]
  outcome: inactive
[20]
  outcome: inactive

## O=c1c(-c2ccc(O)cc2)coc2cc(O)ccc12
[1]
  outcome: inactive
[2]
  outcome: inactive
[3]
  outcome: inactive
[4]
  outcome: inactive
[5]
  outcome: inactive
[6]
  outcome: inactive
[7]
  outcome: inactive
[8]
  outcome: inactive
[9]
  outcome: inactive
[10]
  outcome: inactive
[11]
  outcome: inactive
[12]
  outcome: inactive
[13]
  outcome: inactive
[14]
  outcome: inactive
[15]
  outcome: inactive
[16]
  outcome: inactive
[17]
  outcome: inactive
[18]
  outcome: inactive
[19]
  outcome: inactive
[20]
  outcome: inactive

## O=C(O)c1ccccc1C(c1ccc(O)cc1)c1ccc(O)cc1
[1]
  outcome: inactive
[2]
  outcome: inactive
[3]
  outcome: inactive
[4]
  outcome: inactive
[5]
  outcome: inactive
[6]
  outcome: inactive
[7]
  outcome: inactive
[8]
  outcome: inactive
[9]
  outcome: inactive
[10]
  outcome: inactive
[11]
  outcome: inactive
[12]
  outcome: inactive
[13]
  outcome: inactive
[14]
  outcome: inactive
[15]
  outcome: inactive
[16]
  outcome: inactive
[17]
  outcome: inactive
[18]
  outcome: inactive
[19]
  outcome: inactive
[20]
  outcome: inactive

Source: PubChem BioAssay (EPA / NIEHS)
